Most compounds without a hit are left out; they make up all but 3.9% or so of the library.
AHR activator: AHR activators, primary screen, cell-based, luminescence, luciferase reporter, human. Aryl hydrocarbon receptor (Homo sapiens), P35869. AHR-responsive luciferase reporter cells. activation, % at 5 µM. 320,000 tested, 2.5% active; in the data active = activation above about 47%;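 also: 0% = vehicle wells and 100% = reference agonist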
HGIII-sPLA2 inh: human group III sPLA2 inhibitors, primary screen, biochemical, QFRET, BODIPY PC-A2 liposome substrate | inhibition, % at 12.2 µM | 370,000 tested, 0.56% active | QFRET BODIPY PC-A2 liposome hydrolysis, fluorescence | Group 3 secretory phospholipase A2 (Homo sapiens), Q9NZ20;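 active = inhibition above mean plus 3 SD of compounds lying within the high and low control bounds, cut at about 19% in these data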;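 also: 0% = median of test compound wells and 100% = no enzyme DMSO wells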
Target sequence (Q9NZ20 whole entry, looked up): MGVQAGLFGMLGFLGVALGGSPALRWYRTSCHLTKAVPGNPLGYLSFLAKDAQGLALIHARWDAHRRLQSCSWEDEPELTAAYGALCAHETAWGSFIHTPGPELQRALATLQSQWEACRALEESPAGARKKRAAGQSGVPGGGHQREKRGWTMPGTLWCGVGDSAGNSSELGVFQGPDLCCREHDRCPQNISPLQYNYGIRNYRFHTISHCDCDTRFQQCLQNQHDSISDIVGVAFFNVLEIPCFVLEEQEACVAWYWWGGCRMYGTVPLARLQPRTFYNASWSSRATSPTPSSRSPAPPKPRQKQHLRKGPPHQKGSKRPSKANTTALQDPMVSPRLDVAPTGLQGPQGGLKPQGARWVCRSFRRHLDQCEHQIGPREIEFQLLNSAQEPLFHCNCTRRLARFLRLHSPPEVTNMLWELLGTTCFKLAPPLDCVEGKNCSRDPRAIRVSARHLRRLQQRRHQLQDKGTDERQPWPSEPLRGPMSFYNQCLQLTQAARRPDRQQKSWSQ
PLC-gamma1 inh: PLC-gamma1 enzyme inhibitors, primary screen, biochemical, fluorescence, purified enzyme. fluorogenic substrate. inhibition, % at 12.2 µM. 370,000 tested, 0.84% active. AID 720700, 2013; in the data active = inhibition above about 9.5%
HIF activator: HIF pathway transcriptional activators, primary screen, cell-based, U2OS HRE-luciferase, luminescence; U2OS HRE-luciferase reporter; normalized: DMSO 0%, desferrioxamine 100%; activation, % at 7.5 µM (by protocol); 300,000 tested, 0.32% active; AID 1910, 2009;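 active = mean activation of at least 10% of the iron chelator positive control signal, with at least half of replicates also reaching 10%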
PLC-beta3 inh: human PLC-beta3 inhibitors, primary screen, biochemical, fluorescence; AID 720704, 2013; 370,000 tested, 0.18% active; inhibition, % at 12.2 µM; Purified PLC-beta3, fluorogenic substrate; in the data active = inhibition above about 11%;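 also: 0% = median of compound wells on plate and 100% = full blocker control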
CR mimetic SO: reduction of superoxide in aged yeast, primary screen, HTS. S. cerevisiae aged cells, superoxide DHE fluorescence; hits give low values. superoxide response (% of plate mean), % at 10 µM. 330,000 tested, 0.18% active;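 active = superoxide response under a set limit, about three screen SD below normal, cut at about 65% in these data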;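 also: yeast aged for seven days with compound at 30 °C before DHE staining; 100% = average MFI of all compound-treated wells on the plate with controls excluded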
AHR act confirm: AHR activators, confirmation, cell-based, luminescence, luciferase reporter, human; shares compounds with AHR activator; human cells, AHR-responsive luciferase reporter; activation, % at 9 µM; 2,300 tested, 87% active; in the data active = activation above about 49%;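 also: HepG2 hepatoma cells carrying a DRE-driven firefly luciferase reporter; 0% = vehicle wells and 100% = reference agonist wells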
PXR act counter: human PXR activators, counter-screen for AHR activator project, cell-based, luciferase luminescence; shares compounds with AHR activator; cell-based PXR reporter; activation, % at 11.6 µM; 2,300 tested, 88% active; AID 434939, 2010; in the data active = activation above about 11%;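 also: human hepatoma DPX-2 cells expressing full-length human PXR; 0% = DMSO and 100% = reference agonist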
Starred values were filed as active, the others as inactive; i = inactive; . = not tested or not shown.

SMILES | AHR activator | HGIII-sPLA2 inh | PLC-gamma1 inh | HIF activator | PLC-beta3 inh | CR mimetic SO | AHR act confirm | PXR act counter
C/C(=N\NC(=O)c1ccccc1-n1cccc1)C1CC1 | 98.3* | 2.2 | -7.1 | -0.1 | -1.5 | 97.5 | 4.0 | 8.7
Clc1cccc(/C(Cc2nc3ccccc3[nH]2)=N\Nc2ccccc2)c1 | 102.1* | -2.7 | -51.4 | 0.3 | -67.3 | 98.6 | 95.7* | 42.5*
Cn1c(-c2ccc(Br)o2)nc2ccccc21 | 33.1 | 6.4 | -5.8 | 1.7 | -8.9 | 108.8 | . | .
CCc1ccc(Cn2c(=O)n(Cc3ccc(C(=O)NCCCOC)cc3)c(=O)c3ccccc32)cc1 | . | 6.9 | -1.4 | . | 0.7 | . | . | .
C/C(=N\NC(=S)Nc1ccc(F)cc1)c1ccc2c(c1)OCCO2 | 137.3* | -4.3 | 0.4 | 1.3 | 0.7 | 117.1 | 83.8* | 14.2*
CC(=O)Nc1ccc(NC(=O)[C@H](C)NC(=O)c2ccco2)cc1 | 0.3 | 4.0 | 0.1 | 0.5 | -4.9 | 123.9 | . | .
CCOC(=O)CNC1CC(=O)N(c2ccc(Br)cc2)C1=O (stereo not given) | -1.7 | 0.8 | 5.1 | -0.2 | -3.1 | 80.8 | . | .
Cc1nc2cc(-c3ccc(Cl)cc3)nn2c(NCCN(C)C)c1C | 113.5* | -14.1 | -27.3 | 1.9 | -30.3 | 77.7 | 101.9* | 14.5*
Cc1c(C)c2ccc(OCC(=O)N3CCN(c4ccc(F)cc4)CC3)c(C)c2oc1=O | 0.5 | 0.4 | -5.6 | 0.1 | -8.2 | 102.2 | . | .
CCC(=O)NC(c1ccc(OC)c(OC)c1)c1cc(Cl)c2cccnc2c1O (stereo not given) | . | 9.5 | -12.8 | 1.9 | -16.9 | . | . | .
CC(C)NC(=O)N[C@@H]1C[C@@H]2O[C@@H](CO)CC[C@@H]2O[C@@H]1CCc1ccc(-c2ccc(F)cc2)cc1 | . | -16.5 | -2.1 | . | -1.9 | . | . | .
CC1=C(C(=O)Nc2ccccn2)C(c2ccc(Cl)cc2)NC(=S)N1 (stereo not given) | 1.8 | 11.6 | 0.5 | 1.3 | 3.1 | 107.4 | . | .
CC(=O)Nc1c(C)ccc([N+](=O)[O-])c1C | . | 7.2 | 2.1 | . | 0.4 | . | . | .
COc1ccc(C(=O)NCC(=O)Nc2ccc(-c3ccccc3)cc2)cc1 | -1.3 | 3.1 | 1.0 | 0.1 | 0.2 | 102.4 | . | .
Cc1ccc(-c2csc(N/N=C/c3ccco3)n2)cc1 | -8.7 | 0.3 | -6.2 | 2.9 | -6.0 | 107.0 | . | .
Cc1cccc(-c2nc3ccccc3c(=O)n2NC(=O)c2cccs2)c1 | 9.2 | 9.4 | -0.2 | -0.2 | -2.9 | 96.9 | . | .
CC(=O)Nc1cc(-c2ccc(Cl)cc2)[nH]n1 | 95.3* | 1.4 | 1.3 | 4.7 | -0.5 | 91.8 | 160.4* | .
Cc1cc(C)n2nc(N)c(N=Nc3ccc(Cl)cc3)c2n1 | 109.2* | 10.7 | 2.4 | 0.0 | 0.2 | 91.1 | 97.6* | 30.7*
CCOC(=O)c1c(N/N=C/c2ccncc2)n[nH]c1C | 97.1* | -2.0 | 4.0 | 0.2 | 2.7 | 106.3 | 66.4* | 15.1*
CN(C)CCC1(C2=CCCC2)CC/C(=C/c2ccc(Cl)cc2)C1=O (stereo not given) | . | -3.7 | 3.6 | . | -2.9 | . | . | .
Cc1ccc(/C=N/Nc2nncc(-c3ccccc3)n2)o1 | -1.2 | 0.7 | 0.5 | 1.4 | 0.6 | 114.6 | . | .
COc1ccc(C(=O)N/C(=C\c2cn(C)c3ccccc23)C(=O)OCCN(C)C)cc1 | 100.3* | -13.2 | 2.2 | 0.2 | -2.1 | 99.2 | 109.2* | 93.9*
O=C1C(Cl)=C(N2CCOCC2)C(=O)N1CCc1ccccc1 | 92.1* | 6.6 | -7.8 | 1.7 | -10.2 | 86.8 | 116.7* | 16.2*
Cc1nc(N)sc1C(=O)Nc1ccccc1 | 105.1* | 5.6 | 6.9 | 0.4 | 4.5 | 92.8 | 45.6 | 22.9*
Cc1nc(N=C(N)N)nc2ccccc12 | 6.5 | 2.7 | -2.1 | -0.1 | -1.3 | 114.9 | . | .
SMILES | AHR activator | HGIII-sPLA2 inh | PLC-gamma1 inh | HIF activator | PLC-beta3 inh | CR mimetic SO | AHR act confirm | PXR act counter
COc1ccc2c(=O)c(C(=O)NCCc3ccccc3)c[nH]c2c1 | 35.3 | 1.6 | 0.7 | 4.4 | -6.0 | 101.3 | . | .
c1ccc2oc(C3=NNC(=NC4CC4)SC3)cc2c1 | 137.3* | -9.5 | -16.2 | 1.8 | -12.2 | 103.7 | 0.6 | 16.0*
CCCCC(=O)NC(c1ccccc1Cl)c1c(O)ccc2ccccc12 (stereo not given) | -0.3 | -45.5 | -3.0 | -0.2 | -3.0 | 107.7 | . | .
COC(=O)[C@H]1C[C@@]2(Oc3ccc(Br)cc3)c3ccccc3N(C(=O)OC(C)(C)C)[C@H]2N1C(=O)OC(C)(C)C | . | -1.8 | -0.7 | . | 7.4 | . | . | .
CCCc1cc(=O)oc2cc(OCC(=O)NCc3cccs3)ccc12 | 87.2* | -4.0 | -19.3 | 0.2 | -18.7 | 97.7 | 44.6 | 43.8*
COc1ccccc1N(CC(O)CN1CCC(C)CC1)S(=O)(=O)c1ccccc1 (stereo not given) | -0.7 | 9.0 | 0.5 | -0.3 | -10.1 | 96.5 | . | .
CCCCCCc1ccc(NC(=O)[C@@H]2CC=C[C@@H]3CCN(Cc4ccccc4)C(=O)[C@@H]32)cc1 | . | 0.9 | -0.7 | . | 0.4 | . | . | .
Cc1c(C)c(C)c2[nH]c(-c3ccc4c(c3)OCO4)nc2c1C | 101.5* | . | . | 1.3 | . | 88.5 | 102.1* | 50.4*
CCc1ccc2oc(-c3cc(N)cc(C)c3O)nc2c1 | 114.4* | 3.5 | -68.9 | . | -85.6 | 112.6 | 117.2* | 12.1*
CCOC(=O)Cc1cc(-c2ccc(O)cc2)nc2ccc3ccccc3c12 | 101.5* | -39.9 | i | 1.0 | i | 98.9 | 91.8* | .
CCn1c(SCC(=O)Nc2ccc3c(c2)OCO3)nc2ccccc21 | 93.0* | 0.1 | -2.3 | -0.4 | -1.9 | 93.3 | 32.7 | 82.3*
COc1ccc(N2CCN(S(=O)(=O)c3cccc4nsnc34)CC2)cc1 | -1.0 | 3.3 | -0.7 | 0.5 | -0.4 | 96.1 | . | .
Cc1nnc(SCc2ccc(F)cc2)s1 | -1.5 | 3.9 | -2.6 | 0.5 | 1.0 | 88.8 | . | .
O=c1c2ccccc2ncn1-c1ccc(Cl)cc1 | 111.8* | -0.9 | -0.9 | 1.5 | -9.2 | 98.8 | 114.7* | 9.5
O=c1nc(N/N=C/c2c[nH]c3ccccc23)cn[nH]1 | 31.6 | 8.5 | -1.6 | 1.5 | -8.4 | 110.8 | . | .
O=C(CSCC(=O)Nc1nc(-c2ccc3c(c2)OCO3)cs1)Nc1nccs1 | 100.1* | 9.4 | -3.1 | 2.5 | -7.7 | 97.1 | 62.7* | 27.1*
OC(c1ccc(F)cc1)c1ncc(-c2ccc3ccccc3c2)[nH]1 (stereo not given) | . | -17.3 | -26.2 | . | -34.7 | . | . | .

Source: PubChem BioAssay
